# Shown are actives, neighbours in structure and some others; about 2.3% of the full set was active somewhere.
# MCL1 BIM primary: disrupts human MCL1 binding to BIM-BH3 peptide. inhibition, % at 10.9 µM. 0.68% of 320,000 active. Q07820. AID 2057. GST-MCL1 / FITC-Bim-BH3 fluorescence polarization;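 active = inhibition above the mean inhibition of all tested compounds plus 3 SD, set per campaign, cut at about 40% in these data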;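 note: higher means more loss of mP so more displacement of Bim peptide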
# GLD-1 RNA inh: GLD-1-TGE RNA interaction inhibition (C. elegans) | Q17339 | purified GLD-1 + fluorescein TGE RNA, fluorescence polarization | inhibition, % at 5.96 µM | 0.44% of 320,000 active | AID 2280;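 active = percent inhibition above a per-plate cutoff, the plate mean of test compounds plus 3 SD, cut at about 30% in these data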
# Target sequence (Q17339 whole entry, looked up): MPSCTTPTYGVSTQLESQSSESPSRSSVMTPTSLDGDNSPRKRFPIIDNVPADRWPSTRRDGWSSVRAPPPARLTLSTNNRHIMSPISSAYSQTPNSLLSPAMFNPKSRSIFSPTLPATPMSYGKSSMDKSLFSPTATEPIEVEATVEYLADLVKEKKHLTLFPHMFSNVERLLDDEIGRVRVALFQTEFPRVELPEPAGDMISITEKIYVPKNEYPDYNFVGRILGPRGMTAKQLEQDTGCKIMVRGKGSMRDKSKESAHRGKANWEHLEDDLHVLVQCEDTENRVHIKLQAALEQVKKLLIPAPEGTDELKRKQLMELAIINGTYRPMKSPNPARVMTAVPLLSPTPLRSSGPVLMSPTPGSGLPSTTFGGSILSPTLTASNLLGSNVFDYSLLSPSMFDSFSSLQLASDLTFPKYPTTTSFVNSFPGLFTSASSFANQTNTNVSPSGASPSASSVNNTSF
# Mcl1 Bid PPI: Mcl-1/Bid interaction inhibition; TR-FRET Mcl-1/Bid-Dy647 peptide binding, 1536-well; 0.97% of 220,000 active; inhibition, % at 21.7 µM; AID 1021; Q07820;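 active = compounds that cut the binding signal by more than half at the single screening dose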;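 note: His-tagged Mcl-1 with europium anti-His antibody binding Bid BH3 peptide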
# Mcl-1 Bim block: human Bim-Mcl-1 interaction inhibition; 0.1% of 190,000 active; inhibition, % at 10 µM; Bead-based flow cytometry, Bim peptide-Mcl-1 binding; Q07820; in the data active = inhibition above about 40%
# Mcl1-Noxa inh: Mcl-1/Noxa interaction inhibition | Q07820 | TR-FRET Mcl-1/Noxa peptide binding, 2 h | inhibition, % at 21.7 µM | 1.5% of 220,000 active;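 active = compounds that cut the protein-peptide binding signal by more than 50% relative to plate controls in a single-dose test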;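 note: His-tagged Mcl-1 with rhodamine Noxa BH3 peptide and terbium anti-His antibody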
# BCLXL inh: Bcl-xL (human) inhibition | Q07817 | GST-Bcl-xL / FITC-Bim BH3 peptide fluorescence polarization | inhibition, % at 10.9 µM | 0.7% of 320,000 active;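 active = inhibition above the mean of all tested compounds plus 3 SD, cutoff set per campaign, cut at about 30% in these data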;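 note: inhibitors lower millipolarization by displacing the labeled peptide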
# Hits are given with their value; – = inactive; · = not tested or not shown.
SMILES,MCL1 BIM primary,GLD-1 RNA inh,Mcl1 Bid PPI,Mcl-1 Bim block,Mcl1-Noxa inh,BCLXL inh
COC(=O)C1=C(O)/C(=C\c2ccc(CNC(=O)C(=O)Nc3ccc(C)cc3)o2)N=C1C,–,–,–,–,–,–
COc1ccc2[nH]c(=O)c(CNC3CCCCC3)cc2c1,–,–,70,–,–,–
Fc1cccc(Nc2nc(-c3ccncc3)nc3ccccc23)c1,–,–,–,47,–,–
CN(C)c1ccc(/C=C/c2ccc3ccccc3[n+]2C)cc1,–,–,–,–,–,–
CCOc1cc(/C=N\Nc2nc(-c3ccc(C)cc3)c(NC(C)=O)s2)ccc1O,–,–,–,·,66.8,–
CCCN1C2CCCC1CC(NC(=O)c1ccccc1Br)C2 (stereo unspecified),–,–,·,·,·,–
O=C(COC(=O)CCNS(=O)(=O)c1ccc2c(c1)OCCO2)NC1CCCc2ccccc21 (stereo unspecified),–,–,76,–,–,–
CCOc1ncccc1C(=O)N(CC)CC(=O)NCc1ccc(Cl)cc1,–,–,·,·,·,–
COc1ccc(C(=O)N/C(=C\c2ccccc2)C(=O)Nc2ccc(C(=O)NCC(=O)O)cc2)cc1,–,–,·,·,·,–
O=C(O)c1cccc(NC(=S)N/N=C/c2cccc(O)c2)c1,–,–,–,–,–,–
CCOc1ccc2sc(NS(=O)(=O)c3ccc(OC)c(OC)c3)nc2c1,–,–,–,–,–,64
CCC1(CC)NC(=O)N(CC(=O)Nc2sc3c(c2C(N)=O)CCC3)C1=O,–,–,–,–,72.8,–
O=[N+]([O-])c1cc(-c2ccc(C(=S)N3CCOCC3)o2)ccc1Cl,43.2,–,–,–,–,36.6
Cc1ccc(NC(=O)COC(=O)c2c(-c3ccccc3)noc2C)c(C)c1,–,–,·,·,·,–
Cc1ccccc1Nc1nnc(SCC(=O)NC(=O)NCc2ccco2)s1,–,–,–,–,56,–
O=C1N=C(c2ccccc2)S/C1=C\c1cccs1,–,–,–,–,72,–
Cc1cccc2cc(/C=N/NC(=O)c3ccncc3)c(Cl)nc12,–,–,–,·,–,–
Cc1cc(-c2ccc(N=Nc3c(S(=O)(=O)O)cc4cc(S(=O)(=O)O)cc(N)c4c3O)c(C)c2)ccc1N=Nc1c(S(=O)(=O)O)cc2cc(S(=O)(=O)O)cc(N)c2c1O,96,–,·,·,·,65
Cc1cccc(-n2c(O)c(C=Nc3ccccc3O)c3ccccc3c2=O)n1,–,–,–,·,–,–
Cc1ccc(S(=O)(=O)N2CCCC2)cc1C(=O)NCCN1CCOCC1,–,–,·,·,·,–
CN1C2C=C3C(C#N)=C(N)C(C#N)(C#N)[C@@H](c4ccsc4)[C@@H]3C1CC2 (stereo partly specified),–,–,–,53.0,–,–
COc1ccc(Cn2cc3c(-c4ccc(F)cc4)nnc-3c3cc(OC)c(OC)cc32)cc1,–,–,–,–,–,47
Cc1cccc(OCCCC(=O)Nc2ccc(S(N)(=O)=O)cc2)c1,–,–,–,–,–,–
Nc1cc2nc[nH]c2cc1N,·,·,–,–,74.3,·
CC(=O)N1CCN(C(=O)COC(=O)COc2ccc(C#N)cc2)CC1,–,–,·,·,·,–
SMILES,MCL1 BIM primary,GLD-1 RNA inh,Mcl1 Bid PPI,Mcl-1 Bim block,Mcl1-Noxa inh,BCLXL inh
CC1CC(C)CN(S(=O)(=O)c2ccc3c(c2)CC(=O)N3)C1 (stereo unspecified),–,–,·,·,·,–
CC12CCC(=O)N1C(C(=O)Nc1cccc(S(=O)(=O)N3CCCCCC3)c1)CS2 (stereo unspecified),–,–,·,·,·,–
Fc1ccc(NC(=S)N/N=C/c2cccc(Br)c2)c(F)c1,–,–,97,–,–,–
COc1ccc(C(=O)NNC(=O)C(=O)NC2CCCCC2)cc1,–,–,·,·,·,–
CC(C)N(C(=O)COC(=O)CCC(=O)c1cccs1)c1ccccc1,·,–,·,·,·,·
Cc1ccc(NC(=O)Cn2ccnc2)cc1C,–,–,·,·,·,–
Cc1cc2c(C)c(C)c(=O)[nH]c2cc1N,–,–,–,–,55,–
CCOC(=O)C1=C(O)/C(=C\c2ccc(CNS(=O)(=O)c3ccc(Br)cc3)o2)N=C1C,–,–,–,–,57,–
CC(C)[n+]1ccn(C2=C([O-])c3ccccc3C(=O)/C2=N\S(=O)(=O)c2ccccc2)c1,–,–,84.2,·,–,–
COc1ccc(CCNC(=O)CCCN2C(=O)c3ccccc3C2=O)cc1OC,–,–,62,–,–,–
O=[N+]([O-])c1ccc2c(c1)N([O-])C1(CCCCC1)[N+]2=O,·,·,–,·,83,·
O=C(O)c1ccc(NC2=C(Cl)C(=O)c3ccccc3C2=O)cc1,–,–,–,·,53.0,–
O=C1NCCCC2c3cc(O)c4ccccc4c3OC12N1CCCCC1 (stereo unspecified),56.6,–,–,–,78.2,52.1
CCc1ccc(NC(=O)c2noc3c2CCC3)cc1,–,–,–,–,–,–
CC(C)(C)NC(=O)CN(C(=O)c1snc(C(=O)NC2CCCCC2)c1N)c1ccccc1F,–,–,·,·,·,–
COc1cc(/C=C(\C#N)c2nc3ccccc3s2)ccc1OCC(=O)Nc1ccccc1,–,–,78.3,–,–,–
O=C(N=Nc1c(O)[nH]c2ccc([N+](=O)[O-])cc12)c1ccccc1[N+](=O)[O-],–,–,–,·,–,–
O=C(CN1c2cccc3cccc(c23)S1(=O)=O)NCc1ccc(F)cc1,·,–,·,·,·,·
O=C(COC(=O)c1cc(=O)[nH]c2ccccc12)NCCc1ccccc1,·,–,·,·,·,·
CCOC(=O)c1ccc(NC(=O)CSCCC(=O)O)cc1,–,–,–,68,–,–
CN1CCC(N(C)C(=O)CNC(=O)c2ccc(C(C)(C)C)cc2)CC1,–,–,–,–,58,–
C1=CC2c3ccccc3NC(c3ccncc3)C2C1 (stereo unspecified),–,–,–,–,78,–

# Compound activity: PubChem BioAssay, several laboratories
